The values that follow come from the supplement of paper PMC9694430.
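Note: purified Escherichia coli-expressed rice kinase domain construct.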

For one assay, the system named is LOC_OS01G60700-cb002. Briefly: thermal shift delta Tm vs DMSO control; higher = stronger stabilization (binding). To be noted: 12.5 µM; protein concentration 2 µM. The method in brief: (§1)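 Rice kinase domain constructs, made in E. coli and purified, were placed in 96-well plates at 2 μM in 19.5 μl of 100 mM potassium phosphate pH 7.5, 150 mM NaCl, 10% glycerol and 5 × SYPRO Orange, with compound in DMSO. A temperature ramp from 25°C to 95°C at 0.05°C/s was used for differential scanning fluorimetry. The melting temperature shift is a triplicate mean compared with DMSO-only protein, derived from Boltzmann fits.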
With `N#Cc1ccc2ncnc(NCCc3ccccc3)c2c1` [Senexin A], the “thermal shift delta Tm” value was -0.36 °C.
On the same count and under the same terms, in the case of `CCOc1cn(-c2ccc(F)cc2C)nc1C(=O)Nc1ccc(Oc2ccnc3cc(OC)c(OC)cc23)c(F)c1` it was 0.34 °C.
The same measure, in the same setting: in the case of `Fc1ccc2[nH]ccc2c1-c1nc(N2CCOCC2)c2sc(CN3CCN(CC4CC4)CC3)cc2n1` it was 1.22 °C.
Same read-out and setting: with `COc1cccc2cc(-c3nc([C@H]4CC[C@H](C(=O)O)CC4)n4ncnc(N)c34)[nH]c12` the figure was 0.9 °C; with `N#Cc1cnc(Nc2cc(NC[C@H]3CNCCO3)c(C(F)(F)F)cn2)cn1`, 1.23 °C.
Take `O=C(NOCCO)c1ccc2cncn2c1Nc1ccc(I)cc1F`: the “thermal shift delta Tm” value was 0.86 °C.
With `COc1cc2c(Nc3ccc(NC(=O)c4ccccc4)cc3)ncnc2cc1OCCCN1CCOCC1`, the “thermal shift delta Tm” value was determined as 0.6 °C.
Take `NC(=O)Nc1cc(-c2cccc(F)c2)sc1C(=O)N[C@H]1CCCNC1`: the “thermal shift delta Tm” value came out at 0.65 °C.
Same read-out and setting: in the case of `CNC(=O)c1ccc(-c2cnc3ncc(Cc4ccc5ncccc5c4)n3n2)cc1F` it was 0.39 °C.

Another assay concerns LOC_OS01G63280-cb003. The description is as above. To be noted: 12.5 µM; protein concentration 2 µM. The method in brief:
as §1
`COCCNCc1ccc(-c2cc3nccc(Oc4ccc(NC(=O)C5(C(=O)Nc6ccc(F)cc6)CC5)cc4F)c3s2)nc1` [Sitravatinib (MGCD516)]: the “thermal shift delta Tm” value was found to be 1.87 °C.
In the case of `COCC(=O)NC/C=C/c1ccc2ncnc(Nc3ccc(Oc4ccc(C)nc4)c(C)c3)c2c1`, the “thermal shift delta Tm” value is -0.33 °C.
Still for that read-out and setting: in the case of `O=C(NOC[C@H](O)CO)c1ccc(F)c(F)c1Nc1ccc(I)cc1F` it was 0.57 °C; in that of `Cc1cc(Nc2cc(N3CCN(C)CC3)nc(/C=C/c3ccccc3)n2)n[nH]1`, 0.17 °C; in that of `Nc1nc(N)c2nc(-c3cccc(O)c3)c(-c3cccc(O)c3)nc2n1`, 0.44 °C.
On the same count and under the same terms, with `Cc1nc(Nc2ncc(C(=O)Nc3c(C)cccc3Cl)s2)cc(N2CCN(CCO)CC2)n1` [Dasatinib] the figure was 0.25 °C.
On the same count and under the same terms, in the case of `O=C(c1ccc(Nc2nccc(-c3cc4ccccc4s3)n2)cc1)N1CCC(N2CCCC2)CC1` [IKK-16 (IKK Inhibitor VII)] it was 2.16 °C.
With `CC(C)CC(=O)Nc1n[nH]c2c1CN(C(=O)C1CCN(C)CC1)C2(C)C`, the “thermal shift delta Tm” value came out at 0.65 °C.
On the same count and under the same terms, in the case of `COc1cc2c(Oc3ccc(NC(=O)C4(C(=O)Nc5ccc(F)cc5)CC4)cc3F)ccnc2cc1OCCCN1CCOCC1` it was 0.93 °C.
Same read-out and setting: in the case of `OCCn1cc(-c2cnc3nnn(Cc4ccc5ncccc5c4)c3n2)cn1` it was 0.3 °C; in that of `CC(C)(C)c1nc(-c2ccc(NC(=O)Nc3cccc(C(F)(F)F)c3)c3ccccc23)c2c(N)nccn12` [kira6], 14.6 °C.
As for `COc1ccc(-c2ccc3ncc4c(c3c2)n(-c2ccc(N3CCNCC3)c(C(F)(F)F)c2)c(=O)n4C)cn1`, the “thermal shift delta Tm” value was found to be 0.17 °C.
As to `FC(F)(F)c1ccc(CNc2ccc(Cc3c[nH]c4ncc(Cl)cc34)cn2)cn1` [Pexidartinib (PLX3397)], the “thermal shift delta Tm” value is 2.9 °C.
On the same count and under the same terms, with `Cc1nc(NC(=O)N2CCC[C@H]2C(N)=O)sc1-c1ccnc(C(C)(C)C(F)(F)F)c1` [Alpelisib (BYL719)] the figure was 0.27 °C; with `O=C(NCCO)c1cccc(-c2cc(Nc3ccc(OC(F)(F)F)cc3)ncn2)c1`, 0.31 °C; with `C[C@@H](Nc1cc(F)cc(F)c1)c1cc(C(=O)N(C)C)cc2c(=O)cc(N3CCOCC3)oc12`, 0.24 °C.
On the same count and under the same terms, in the case of `C[C@@H]1COCCN1c1cc(=O)n2c(n1)N(Cc1cncc(Cl)c1)[C@H](C(F)(F)F)CC2` it was 0.61 °C; in that of `CNc1nc(-c2ccc3c(N)n[nH]c3c2)cc(N2C[C@@H](C(=O)NC3CCCCC3)CC[C@H]2C)n1`, 0.81 °C; in that of `COc1cc(N2CCC(N(C)C)CC2)ccc1Nc1ncc(Cl)c(Nc2ccccc2P(C)(C)=O)n1`, 0.32 °C.
Same read-out and setting: in the case of `CN1CCN(c2ccc3nc(-c4c(N)c5c(F)cccc5[nH]c4=O)[nH]c3c2)CC1` [Dovitinib (TKI258) Lactate] it was 1.58 °C; in that of `N#C/C(=C(/N)Sc1ccc(N)cc1)c1ccccc1C(F)(F)F`, -0.09 °C.
Take `Cc1c(C(=O)N2CCOc3ccc(-c4ccc(N)nc4)cc3C2)ccc(S(C)(=O)=O)c1F`: the “thermal shift delta Tm” value was 0.62 °C.
For `CCOc1cc2ncc(C#N)c(Nc3ccc(F)c(Cl)c3)c2cc1NC(=O)/C=C/CN(C)C` [Pelitinib (EKB-569)], the “thermal shift delta Tm” value was -0.05 °C.
As to `Oc1ccc(Nc2nc(-c3ccc(Cl)cc3)cs2)cc1`, the “thermal shift delta Tm” value turned out to be 3.13 °C.
With `O=C(Nc1ccccc1C(=O)NC1CCCCNC1=O)c1cc2ccccc2s1` (stereo unspecified), the “thermal shift delta Tm” value was -0.03 °C.
Regarding `CC(C)c1c2cc(-c3ccnc(NC4CCC(NC5CCOCC5)CC4)n3)ccc2nn1C` (stereo unspecified), the “thermal shift delta Tm” value was determined as 0.36 °C.
In the case of `NCC(=O)Nc1ccc(-n2nc(C(F)(F)F)cc2-c2ccc3c(ccc4ccccc43)c2)cc1`, the “thermal shift delta Tm” value is 3.67 °C.
The same measure, in the same setting: in the case of `Cc1cc(NC(=O)c2cccc(NC(=O)/C=C/CN(C)C)c2)ccc1Nc1nccc(-c2cccnc2)n1` it was 0.92 °C; in that of `N#Cc1ccc2ncnc(NCCc3ccccc3)c2c1` [Senexin A], 0.25 °C.
The same measure, in the same setting: with `CCOc1cn(-c2ccc(F)cc2C)nc1C(=O)Nc1ccc(Oc2ccnc3cc(OC)c(OC)cc23)c(F)c1` the figure was 0.6 °C; with `Fc1ccc2[nH]ccc2c1-c1nc(N2CCOCC2)c2sc(CN3CCN(CC4CC4)CC3)cc2n1`, 0.86 °C.
Same read-out and setting: in the case of `COc1cccc2cc(-c3nc([C@H]4CC[C@H](C(=O)O)CC4)n4ncnc(N)c34)[nH]c12` it was 1.4 °C; in that of `N#Cc1cnc(Nc2cc(NC[C@H]3CNCCO3)c(C(F)(F)F)cn2)cn1`, 0.31 °C; in that of `O=C(NOCCO)c1ccc2cncn2c1Nc1ccc(I)cc1F`, 0.2 °C.
For `COc1cc2c(Nc3ccc(NC(=O)c4ccccc4)cc3)ncnc2cc1OCCCN1CCOCC1`, the “thermal shift delta Tm” value turned out to be 1.19 °C.
On the same count and under the same terms, in the case of `NC(=O)Nc1cc(-c2cccc(F)c2)sc1C(=O)N[C@H]1CCCNC1` it was 0.86 °C; in that of `CNC(=O)c1ccc(-c2cnc3ncc(Cc4ccc5ncccc5c4)n3n2)cc1F`, 0.07 °C.
